aDG glyco act – alpha-DG glycosylation activation; Pro5-aDG cells, alpha-DG glycosylation AlphaScreen (IIH6); 0% Pro5, 100% B10-LARGE cell signal; activation, % at 10 µM; hit rate 0.22% among 360,000;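 active means activation of at least 8% versus controls, or a plate z-score of at least 8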;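 further: Pro5 are CHO cells carrying HIG-tagged alpha-DG that lacks glycosylation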
TWEAK Fn14 block – inhibitors of TWEAK-Fn14 interaction signaling. TWEAK-stimulated Fn14 reporter cells, luciferase luminescence, 8 h. inhibition, % at 10 µM. hit rate 2% among 360,000. AID 1159606; in the data active means inhibition above about 50%
TROY signal inh – TROY signaling inhibition; Q293 LMP1-TROYcd NF-kB luciferase reporter, 4 h; inhibition, % at 10 µM; hit rate 0.98% among 360,000;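 active means compounds whose plate-normalised and pattern-corrected inhibition of the luciferase reporter signal at the single screening dose is 50% or more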
LMP1 NFkB inh – reduces LMP1-driven NF-kappaB luciferase signal; hit rate 0.69% among 350,000; LMP1-induced NF-kappaB luciferase reporter cells, luminescence; inhibition, % at 12.5 µM; AID 504558; in the data active means inhibition above about 41%; inconclusive means no clear call, values can overlap the other calls
HSP90 refold inh – inhibitors of HSP90 luciferase refolding in rabbit reticulocyte lysate | inhibition, % at 5.6 µM | AID 1789 | luciferase refolding luminescence, 3 h | hit rate 0.91% among 290,000;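 active means inhibition above the screen-wide mean plus 3 SD, computed separately per campaign, cut at about 16% in these data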;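 further: inhibitors lower the luminescence because luciferase stays unfolded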
LGR2 antag – Drosophila LGR2 receptor signaling inhibition; HEK293 LGR2, CRE-luciferase, bursicon-stimulated, 4 h; inhibition, % at 9.99 µM; hit rate 0.35% among 380,000; AID 720647;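 active means drop in luminescence signal, shown as inhibition above about 50% in the replicate tests, limit read from the data, passing the limit was not always enough; inconclusive means probably only some replicates passing the limit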;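 further: agonist challenge used bursicon conditioned medium at about half maximal strength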
A number is an active result; - = inactive; ? = inconclusive; . = not tested or not shown; ! = not active in a repeat. An excerpt weighted towards active compounds, which were near 2.6% of everything screened.

SMILES	aDG glyco act	TWEAK Fn14 block	TROY signal inh	LMP1 NFkB inh	HSP90 refold inh	LGR2 antag
O=C(Nc1ccc2c(c1)OCCO2)c1cccc(Br)c1	-	-	-	-	-	-
COc1ccc(Nc2oc(COc3ccc(C)cc3)nc2C#N)cc1	-	69.2	-	-	-	.
CCOc1ccc(/C=C2\SC(=O)N(CCNC(=O)C3COc4ccccc4O3)C2=O)cc1OC (configuration not stated)	-	-	51.3	-	-	-
Cc1ccc(NC(=O)C2C3C=CC4(O3)C2C(=O)N(CCN2CCOCC2)C4C(=O)NC2CCCCC2)cc1C (configuration not stated)	-	88.4	-	-	-	-
N#C[C@@H]1[C@@H](c2ccc(C#Cc3cccc(F)c3)cc2)[C@H](CO)N1C(=O)C1CC1	.	.	.	.	.	-
CCOc1ccc(NC(=O)c2cnsn2)cc1	-	57	-	56	-	.
COC(=O)c1ccc2nc(NC(=O)CN3C(=O)CCC3=O)sc2c1	-	-	-	-	-	.
CCC(=O)N(C)C[C@H]1N[C@@H](CO)[C@H]1c1ccc(-c2cccc(C#N)c2)cc1	.	.	.	.	.	-
COc1ccc(CC(=O)N/N=C/c2cc(Br)cs2)cc1OC	-	67	-	-	-	-
Cc1cn(-c2cc(C(=O)Nc3ccc(C)c(NC(=O)N4CCNC4=O)c3)cc(C(F)(F)F)c2)cn1	-	-	-	-	.	-
CSC1SCC2C(=O)N(C)C(C(C)C)C(=O)OCC(NC(=O)c3cnc4ccccc4n3)C(=O)NC(C)C(=O)N(C)C1C(=O)N(C)C(C(C)C)C(=O)OCC(NC(=O)c1cnc3ccccc3n1)C(=O)NC(C)C(=O)N2C (configuration not stated)	-	92	65	85	.	99
COc1ccc(C(CNC(=O)C(CCSC)NC(=O)c2ccccc2Cl)N2CCCCC2)cc1 (configuration not stated)	-	-	-	71.4	.	-
CCCC(=O)Nc1ccc2c(c1)OC[C@H](C)N(Cc1ccc(-c3ccccn3)cc1)C[C@H](C)[C@@H](OC)CN(C)C2=O	.	.	.	.	.	-
CCOc1cc(/C=C2\CN(CC)C/C(=C\c3ccc(O)c(OCC)c3)C2=O)ccc1O	-	100	-	-	-	69
CN1CCN(C(=O)/C(=C/c2ccc(F)cc2)NC(=O)c2ccccc2)CC1	-	-	-	-	-	-
O=C(c1ccco1)N1CCN(C2=NS(=O)(=O)c3ccccc32)CC1	-	85.7	.	-	-	.
Nc1ccc(C(=O)Nc2cccc3ncccc23)cc1	-	-	-	-	-	-
C/C=C/c1cccc(-c2nc(C(=O)NCc3ccncc3)cc3c2[C@@H](CCO)N([S@](=O)C(C)(C)C)C3)c1	.	.	.	.	.	-
O=C(NC(NCc1cccnc1)C(Cl)(Cl)Cl)c1cccc2ccccc12 (configuration not stated)	-	65.4	-	-	-	-
CCC12CC1(C(=O)OC)C(=O)N1CCc3c([nH]c4ccccc34)C12 (configuration not stated)	-	-	62.0	.	.	.
CC(C)(C)OC(=O)N1CCCC(C(=O)Nc2cccc(C(=O)NCCCCc3ccccc3)c2)C1 (configuration not stated)	-	-	-	-	.	-
Cc1cccc(CC(=O)Nc2cccnc2)c1	-	103	-	-	-	-
COc1ccc(S(=O)(=O)N(C)C[C@H]2Oc3c(NC(=O)NC4CCCCC4)cccc3C(=O)N([C@H](C)CO)C[C@H]2C)cc1	.	.	.	.	.	-
COc1ccc(S(=O)(=O)Nc2ccc3c(c2)C(=O)N([C@@H](C)CO)C[C@H](C)[C@H](CN(C)C(=O)Nc2cccc4ccccc24)OCCCC[C@H](C)O3)cc1	.	.	.	.	.	-
N/C(=C\C(=O)c1cc(Cl)ccc1O)C(Cl)(Cl)Cl	-	67	-	-	-	-
SMILES	aDG glyco act	TWEAK Fn14 block	TROY signal inh	LMP1 NFkB inh	HSP90 refold inh	LGR2 antag
CCN1CCN(Cc2ccc(NC(=O)c3ccc(C)c(NC(=O)c4cccc5[nH]ccc45)c3)cc2C(F)(F)F)CC1	-	-	-	61.7	.	-
CCN1CCN(Cc2ccc(NC(=O)c3ccc(C)c(NC(=O)c4cncc(-c5cccs5)c4)c3)cc2C(F)(F)F)CC1	-	-	-	71.0	.	.
Cc1c(C=O)c2ccccn2c1C(=O)c1cccs1	-	-	-	-	-	-
Nc1ccc(-c2nc3c(Cl)cc(N)cc3[nH]2)cc1	-	67	62	-	-	.
Fc1ccc(NC(=S)NCc2ccccc2)cc1	-	107	-	-	-	-
Cc1cc(C)cc(NS(=O)(=O)c2cnc(Cl)c(Cl)c2)c1	-	-	-	-	-	.
O=[N+]([O-])c1ccc(NC(=S)NCCc2ccc(Cl)cc2)cc1	-	60	57	-	-	.
COc1cccc(NC(=O)N(C)C[C@@H]2OCc3ccccc3-c3c(n(C)c4ccccc34)C(=O)N([C@H](C)CO)C[C@@H]2C)c1	.	.	.	.	.	-
O=C1NC(=S)NC1=Cc1ccc2c(c1)CCC2	-	-	-	93	.	.
CCOc1ccc(NC(=O)CN2CCN(CC(=O)Nc3ccc4c(c3)OCCO4)CC2)cc1	-	-	-	-	-	.
CCCNC(=O)N(C)C[C@@H]1Oc2cc(C#CC3CC3)ccc2S(=O)(=O)N([C@@H](C)CO)C[C@H]1C	.	.	.	.	.	-
O=C(Nc1ccc(S(=O)(=O)N2CCCC2)cc1)c1ccc2c(=O)n3c(nc2c1)CCCCC3	-	-	-	-	-	-
CC(NC(=O)CSc1nc2ccc(N)cc2s1)c1ccccc1 (configuration not stated)	-	-	52	-	-	.
O=C(NCCCCc1ccccc1)c1cccc(NC(=O)C2CCC2)c1	-	101	-	-	.	-
O=C(c1ccccc1F)N1C[C@@H]2[C@H](c3ccccc31)[C@H](CO)N2C(=O)c1cccnc1	.	.	.	.	.	-
O=C(C1CCCC1)N1CC(=O)N2[C@@H](CO)[C@H](c3ccc(Br)cc3)[C@@H]2C1	.	.	.	.	.	-
C[C@@H]1CCCCO[C@H](CN(C)Cc2ccc3c(c2)OCO3)[C@@H](C)CN([C@H](C)CO)C(=O)c2cc(NC(=O)Nc3ccc(F)cc3)ccc2O1	.	.	.	.	.	-
CCc1noc(C)c1C(=O)N(C)CC(=O)Nc1cccc(OC)c1	-	-	-	68	.	-
C[C@@H]1CCCCO[C@@H](CN(C)Cc2ccccc2)[C@@H](C)CN([C@@H](C)CO)C(=O)c2cc(NC(=O)Nc3ccc(F)cc3)ccc2O1	.	.	.	.	.	-
CN(C)c1ccc(/C=N/n2ncc3ccccc32)cc1	-	54	-	-	-	.
COc1ccc(C(CNC(=O)Cc2ccc3ccccc3c2)N(C)C)cc1 (configuration not stated)	-	-	-	-	-	-
C[C@@H]1CN([C@H](C)CO)S(=O)(=O)c2ccc(-c3ccc(C#N)cc3)cc2O[C@H]1CN(C)C	.	.	.	.	.	-
N=C1S/C(=C\c2ccc(-c3cccc(Cl)c3)o2)C(=O)N1c1nccs1	-	90.2	-	-	-	-
N#Cc1ccccc1Cn1cc(/C=C/[N+](=O)[O-])c2ccccc21	-	-	-	-	-	69

Screens (PubChem BioAssay)
